Screening results: PubChem BioAssay, several laboratories
CSC inhib: cancer stem cell inhibition; inhibition, % at 7.5 µM; cancer stem cell-like cells viability, luminescence; 300,000 compounds, 1.1% hits; in the data active means inhibition above about 75%; tested in HMLE shEcad cells
Mdm2 MdmX PPI: disrupts the human Mdm2-MdmX interaction | O15151+Q00987 | 330,000 compounds, 3% hits | inhibition, % at 8 µM | AID 485346 | SaOS-2 split-luciferase Mdm2/MdmX complementation, luminescence;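 active means inhibition of at least 50% at 8 µM in the primary screen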
Target sequence (O15151 whole entry, looked up): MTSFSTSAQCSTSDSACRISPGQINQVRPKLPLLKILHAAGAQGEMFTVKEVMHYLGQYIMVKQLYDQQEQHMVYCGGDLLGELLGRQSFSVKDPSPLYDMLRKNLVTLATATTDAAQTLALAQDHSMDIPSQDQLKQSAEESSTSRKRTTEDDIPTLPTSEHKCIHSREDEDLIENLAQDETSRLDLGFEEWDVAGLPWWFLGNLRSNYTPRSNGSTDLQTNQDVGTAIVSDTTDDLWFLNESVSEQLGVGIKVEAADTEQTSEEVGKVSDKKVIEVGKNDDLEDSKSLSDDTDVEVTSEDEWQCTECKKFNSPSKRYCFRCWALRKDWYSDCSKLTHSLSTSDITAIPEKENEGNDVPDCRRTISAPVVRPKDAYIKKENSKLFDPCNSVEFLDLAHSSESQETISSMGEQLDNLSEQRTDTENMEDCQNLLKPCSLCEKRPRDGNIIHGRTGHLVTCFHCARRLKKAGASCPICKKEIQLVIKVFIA
Target sequence (Q00987 whole entry, looked up): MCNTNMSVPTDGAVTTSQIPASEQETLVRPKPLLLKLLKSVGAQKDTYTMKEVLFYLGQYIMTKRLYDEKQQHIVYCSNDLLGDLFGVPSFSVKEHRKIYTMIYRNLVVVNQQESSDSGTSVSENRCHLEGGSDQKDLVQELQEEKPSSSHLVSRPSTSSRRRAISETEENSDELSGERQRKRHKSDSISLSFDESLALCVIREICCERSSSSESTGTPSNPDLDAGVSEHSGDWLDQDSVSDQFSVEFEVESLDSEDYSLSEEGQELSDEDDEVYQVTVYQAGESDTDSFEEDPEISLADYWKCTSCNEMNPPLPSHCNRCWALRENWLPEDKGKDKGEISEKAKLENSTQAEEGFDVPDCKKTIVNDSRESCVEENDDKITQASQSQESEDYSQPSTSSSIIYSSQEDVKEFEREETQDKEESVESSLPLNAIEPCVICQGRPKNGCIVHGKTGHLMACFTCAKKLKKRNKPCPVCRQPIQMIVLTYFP
Gli-Sufu block: antagonists of Gli-Sufu signaling; Sufu-KO-LIGHT fibroblasts, Gli luciferase reporter luminescence; inhibition, % at 5 µM; 340,000 compounds, 0.74% hits; AID 588413;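 active means inhibition above about 55%, limit read from the data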
Jurkat NFkB inh: inhibitors of the PMA/ionomycin-induced NF-kB reporter in Jurkat cells. 330,000 compounds, 0.53% hits. PMA/ionomycin-induced NF-kB luciferase reporter, luminescence. inhibition, % at 4 µM; in the data active means inhibition above about 50%
aSyn UTR inh: MLPCN primary screen, SNCA 5' untranslated region | AID 1813 | alpha-synuclein 5'UTR reporter, inhibitor activity | 300,000 compounds, 0.82% hits | inhibition, % (tested at 7.5 µM); in the data active means inhibition above about 60%;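 further: H4 neuroglioblastoma cells stably carrying SNCA 5'UTR luciferase fusion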
697 NFkB inh: inhibitors of the PMA/ionomycin-induced NF-kB reporter in 697 B cells. AID 435022. inhibition, % at 4 µM. 330,000 compounds, 0.33% hits. 697 B-cell NF-kB luciferase reporter, 16 h; in the data active means inhibition above about 35%
Of the large screens only hits and unclear results are named; the others gave an inactive call. This is a sample that favours compounds with a hit; in the whole collection about 4.5% have one here.

N#Cc1c(N)nc2c(c1-c1cccc(O)c1)CCCCCC2	CSC inhib 81.8
CC(C)[C@H](NC(=O)c1ccco1)C(=O)N(C)Cc1c(F)cccc1Cl	none
COCCNC(=O)/C(C#N)=C/c1c(N2CCN(C)CC2)nc2ccccn2c1=O	none
O=C(N/C=N/OCc1ccc(Cl)cc1Cl)NOCc1ncc(C(F)(F)F)cc1Cl	CSC inhib 124.2
O=C1C(=O)N(CCN2CCOCC2)C(c2ccccc2)/C1=C(\O)c1ccc2c(c1)OCCO2 (stereo not drawn)	none
CCN(CC(=O)Nc1c(F)cccc1F)C(=O)Cc1csc(-c2ccccc2)n1	none
O=C(NNC(=O)c1nn(-c2ccc(F)cc2)ccc1=O)c1ccccc1Cl	none
COc1ccc(C(=O)Nn2c(SCC(=O)NCc3ccco3)nc3ccccc3c2=O)cc1	aSyn UTR inh 81
CCS(=O)(=O)Nc1ccc2[nH]c(=O)[nH]c2c1	none
COc1ccc(C(=O)NC(=O)Nc2cc(C)ccn2)cc1	aSyn UTR inh 72.0
Cc1ccc(NC(=O)CN(C)C(=O)CNC(=O)c2sc3ccccc3c2Cl)cc1	none
O=C(NNC(=O)c1cc2cc(Br)ccc2oc1=O)c1ccc(O)cc1O	CSC inhib 77.0
CCOC(=O)C1C(c2ccc(C(=O)O)cc2)NC(=O)NC1(O)C(F)(F)F (stereo not drawn)	none
Clc1cccc(Nc2nc(N3CCOCC3)nc(N3CCOCC3)n2)c1	none
O=C(Cn1cnc2scc(-c3ccc(Br)cc3)c2c1=O)N1CCOCC1	none
COCCN(C(=O)COC(=O)c1oc2ccc(OC)cc2c1C)c1c(N)n(Cc2ccccc2)c(=O)[nH]c1=O	none
N#CC(C#N)=C1C=CC=CN1/C(=C\c1ccco1)C(=O)c1ccc(-c2ccccc2)cc1	CSC inhib 75.1 (no result: Mdm2 MdmX PPI, Jurkat NFkB inh, aSyn UTR inh, 697 NFkB inh)
CCC(CO)Oc1cc(NCc2ccccc2)c2ncn(C(C)C)c2c1 (stereo not drawn)	none (no result: CSC inhib, aSyn UTR inh)
Cc1onc(-c2ccccc2)c1C(=O)NC(=S)NNC(=O)c1ccccc1O	aSyn UTR inh 63
CC(=O)NC(c1cccs1)c1cc([N+](=O)[O-])c2cccnc2c1O (stereo not drawn)	CSC inhib 98.5 (no result: Mdm2 MdmX PPI, Jurkat NFkB inh, 697 NFkB inh)
CC(=O)c1cccc(NC(=O)CN2C(=O)COc3ccc(S(=O)(=O)N4CCOCC4)cc32)c1	aSyn UTR inh 73
O=C(/C=C/c1ccccc1)NNc1ccc(Cl)cc1	CSC inhib 96.2
CCCOc1ccc(C(=O)C(CN2CCCC2)c2ccccc2)cc1 (stereo not drawn)	CSC inhib 101 (no result: Mdm2 MdmX PPI, Jurkat NFkB inh, 697 NFkB inh)
COCCCNC(=O)c1cc2cc(Br)ccc2oc1=O	none (no result: aSyn UTR inh)
Cc1cccc(/C(N)=N/OC(=O)c2ccco2)c1	none
Cc1cc(NC(=O)C(C)SCC(=O)OCC(=O)N(C)c2ccccc2)no1 (stereo not drawn)	none
Cc1ccc(NC(=O)CCC(=O)N/N=C/c2ccc(O)cc2O)cc1	none
O=C(O)c1nnn(-c2cccc(C(F)(F)F)c2)c1-c1ccccc1	none
Sc1nnc(-c2ccc(Cl)cc2)n1Cc1ccccc1	CSC inhib 76.3 (no result: aSyn UTR inh)
CC(C)(C)c1cc(C(=O)NNc2cccc(Cl)c2)n(Cc2ccccc2)n1	CSC inhib 128
Cc1cc(C(=O)N/N=C/c2cc(Br)cc(Br)c2OC(=O)c2ccccc2)n[nH]1	aSyn UTR inh 89.3 (no result: CSC inhib, Gli-Sufu block)
O=c1c2ccccc2c(/C=N/n2cnnc2)c(O)n1-c1ccccc1	none
CC(=NNC(=S)N1CC2CCC(CC2)C1)c1ccncn1	Gli-Sufu block 85.4 (no result: CSC inhib, Mdm2 MdmX PPI, Jurkat NFkB inh, aSyn UTR inh, 697 NFkB inh)
O=C(c1ccc(Cl)cc1)c1c[nH]c(C(=O)NNc2ccccc2)c1	CSC inhib 95.2
Fc1ccc(N/N=C/c2ccncc2)c(F)c1	CSC inhib 90
O=C1/C(=C\c2cc(Cl)c(O)c(Cl)c2)SC(=S)N1Cc1ccccc1	CSC inhib 103.5 (no result: Mdm2 MdmX PPI, Jurkat NFkB inh, 697 NFkB inh)
COc1ccc(NC(=O)CCCn2cnc3ccccc3c2=O)c(OC)c1	none
O=C(CCN=C1NS(=O)(=O)c2ccccc21)OCc1nnc(-c2ccc([N+](=O)[O-])cc2)o1	none (no result: aSyn UTR inh)
O=C(NNc1ccc(Cl)cc1)c1sccc1Cl	CSC inhib 94.4
O=c1cc(N2CCCCC2)c(-c2ccccc2)nn1Cc1ccc(Cl)cc1Cl	CSC inhib 83
CCOc1ccccc1Nc1cc(C)c2cccc(C)c2n1	none
